Data taken from PubChem BioAssay AID1159580 (chemical genetic matrix, 2015).
Screen size: about 5,500 compounds; about 2,000 (36%) were called active. Roughly 18% stayed inconclusive and do not appear here. No stated cut-off is given here; in the data, active means normalized growth mostly below about 0.91 (no sharp cut-off); inconclusive means no clear call, values can overlap the other calls; inactive means mostly above about 0.92. The list shows a part of the results.

Experiment: chemical genetic growth profiling, strain panel (AID 1159580);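 further: tested at 20 µM; growth read once vehicle control cultures reached saturation at 30 °C; 1 = growth at the plate median or of vehicle wells; lower values mean less growth of the strain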
Conditions: S. cerevisiae deletion strains, growth OD

Measured: normalized growth

COC(=O)[C@]1(C)CC[C@]2(C)CC[C@]3(C)C4=CCc5c(cc(O)c(O)c5C)[C@]4(C)CC[C@@]3(C)C2C1 (some centres not stated)
inactive: locus YAL013W, strain DEP1, hits give low values 0.992 | locus YBR021W, strain FUR4, hits give low values 0.985 | locus YBR229C, strain ROT2, hits give low values 0.989 | locus YCL029C, strain bik1, hits give low values 0.98 | locus YDL035C, strain GPR1, hits give low values 0.968 | locus YDL074C, strain BRE1, hits give low values 0.915 | locus YDL101C, strain DUN1, hits give low values 0.975 | locus YDL134C, strain PPH21, hits give low values 1.01 | locus YDL185W, strain tfp1, hits give low values 0.984 | locus YDL192W, strain arf1, hits give low values 0.968 | locus YDR101C, strain arx1, hits give low values 0.947 | locus YDR162C, strain NBP2, hits give low values 0.992 | locus YDR318W, strain mcm21, hits give low values 0.994 | locus YDR388W, hits give low values 0.983 | locus YDR502C, strain sam2, hits give low values 0.961 | locus YEL061C, strain CIN8, hits give low values 0.991 | locus YER110C, hits give low values 0.978 | locus YER155C, strain BEM2, hits give low values 0.992 | locus YER167W, strain BCK2, hits give low values 0.992 | locus YGL078C, strain dbp3, hits give low values 0.981 | locus YGL086W, strain mad1, hits give low values 0.94 | locus YGL248W, strain PDE1, hits give low values 0.985 | locus YGR078C, strain PAC10, hits give low values 0.971 | locus YGR135W, strain pre9, hits give low values 0.99 | locus YGR252W, strain gcn5, hits give low values 1.09 | locus YHR030C, strain SLT2, hits give low values 0.994 | locus YHR079C, strain IRE1 (second series), hits give low values 0.982 | locus YHR094C, strain hxt1, hits give low values 0.978 | locus YHR129C, strain ARP1, hits give low values 0.962 | locus YHR200W, strain rpn10, hits give low values 0.986 | locus YIL066C, strain RNR3, hits give low values 0.969 | locus YIL073C, strain SPO22, hits give low values 0.983 | locus YIL125W, strain kgd1, hits give low values 0.975 | locus YIR030C, strain dcg1, hits give low values 0.982 | locus YJL095W, strain BCK1, hits give low values 0.958 | locus YJL134W, strain LCB3, hits give low values 0.991 | locus YJL168C, strain set2, hits give low values 0.978 | locus YJL187C, strain SWE1 (second series), hits give low values 0.961 | locus YJR043C, strain POL32, hits give low values 0.989 | locus YKL009W, strain mrt4, hits give low values 1.03 | locus YKL068W, hits give low values 0.977 | locus YKL085W, strain MDH1 (second series), hits give low values 0.977 | locus YKL085W, strain MDH1, hits give low values 0.977 | locus YKR001C, strain vps1, hits give low values 0.937 | locus YLR039C, strain RIC1, hits give low values 0.945 | locus YLR058C, strain SHM2, hits give low values 0.983 | locus YLR102C, strain apc9, hits give low values 0.984 | locus YLR262C, strain YPT6, hits give low values 0.938 | locus YLR268W, strain sec22, hits give low values 0.939 | locus YLR330W, strain CHS5, hits give low values 0.988 | locus YLR342W, strain FKS1 (second series), hits give low values 0.953 | locus YLR371W, strain rom2, hits give low values 0.955 | locus YML016C, strain PPZ1, hits give low values 0.982 | locus YML032C, strain rad52, hits give low values 1.01 | locus YML124C, strain tub3, hits give low values 0.98 | locus YMR078C, strain ctf18, hits give low values 0.958 | locus YMR223W, strain ubp8, hits give low values 0.984 | locus YMR263W, strain SAP30, hits give low values 0.998 | locus YMR307W, strain GAS1, hits give low values 0.954 | locus YNL067W, strain RPL9B, hits give low values 0.998 | locus YNL153C, strain GIM3, hits give low values 0.973 | locus YNL233W, strain BNI4, hits give low values 0.951 | locus YNL250W, strain rad50, hits give low values 0.977 | locus YNL271C, strain bni1, hits give low values 0.979 | locus YNL298W, strain CLA4, hits give low values 1.01 | locus YNL307C, strain MCK1, hits give low values 0.962 | locus YNL322C, strain KRE1, hits give low values 0.993 | locus YNR052C, strain pop2, hits give low values 0.985 | locus YOL012C, strain htz1 1.1 | locus YOL147C, strain pex11, hits give low values 0.998 | locus YOR061W, strain CKA2, hits give low values 0.981 | locus YOR069W, strain VPS5, hits give low values 0.984 | locus YOR136W, strain idh2, hits give low values 0.966 | locus YOR144C, strain elg1, hits give low values 0.973 | locus YOR184W, strain ser1, hits give low values 0.902 | locus YOR316C, strain cot1, hits give low values 0.983 | locus YPR119W, strain clb2, hits give low values 0.971 | locus YPR141C, strain kar3, hits give low values 0.968 | locus YPR163C, strain tif3, hits give low values 0.968 | locus YPR167C, strain met16, hits give low values 0.976 | strain wtn01, hits give low values 0.929
active: locus YLR418C, strain cdc73, hits give low values 0.802
